# IDE exosite inh: displaces the probe from the exo-site of human IDE. P14735. hit rate 6.3% among 17,000. purified IDE, FL-6b probe fluorescence polarization; stronger effect = lower value. AID 1259349. z-score at 20 µM;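 active = z-score of -3 or lower, meaning strong loss of probe binding signal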;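 also: His-tagged human IDE residues 42-1019 made in E. coli with 30 nM FL-6b probe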
# Hits are given with their value; . = inactive; ! = not confirmed by another sample. The full list was thinned out, with hits kept by preference.
SMILES,IDE exosite inh
OC[C@@H]1[C@H](c2ccc(C#Cc3cccnc3)cc2)[C@H]2CN(Cc3ccccc3F)CCCCN12,.
COc1cccc(-c2ccc([C@H]3[C@@H](CO)N4CCCCN(C(=O)c5ccc(F)cc5)C[C@H]34)cc2)c1,-3.25
CCN(C[C@@H]1[C@@H](c2ccccc2)[C@H](CO)N1Cc1cccnc1)C(C)=O,.
CO[C@@H]1CC[C@@H]2CCOc3ccc(C#N)cc3C(=O)N(C)C[C@@H](c3ccccc3)CC(=O)N(C)C[C@H]1O2,.
CN(C)C(=O)c1ccc(-c2ccc(C3[C@@H]4CN(S(=O)(=O)Cc5ccccc5)C[C@H]3N4)cc2)cc1 (some centres not stated),-4.2
O=C(Nc1cccc(F)c1)N1CCCCN2[C@H](C1)[C@H](c1ccc(C#Cc3ccccc3)cc1)[C@@H]2CO,.
C[C@@H]1CN([C@@H](C)CO)C(=O)c2cc(NC(=O)Nc3ccc4c(c3)OCO4)ccc2O[C@@H](C)CCCCO[C@@H]1CN(C)C(=O)CCCN(C)C,.
COc1ccccc1-c1ccc([C@H]2[C@H]3CN(Cc4ccncc4)CCCCN3[C@H]2CO)cc1,-4.7
CC[C@@H]1C/C=C\C[C@@H](C(C)C)NC(=O)CCC(=O)N1,.
COCC#Cc1ccc([C@@H]2[C@@H](CO)N3C(=O)CN(C(=O)Nc4ccccc4F)C[C@@H]23)cc1,.
C/C=C/c1ccc([C@H]2[C@@H](CO)N3C(=O)CN(C(=O)CC4CC4)C[C@@H]23)cc1,.
C[C@H](CO)N1C[C@H](C)[C@H](CN(C)S(=O)(=O)c2ccc(Cl)cc2)Oc2c(NC(=O)Nc3ccc(F)cc3)cccc2C1=O,.
CO[C@H]1CN(C)C(=O)c2cc(NC(=O)c3ccc(Oc4ccccc4)cc3)ccc2OC[C@H](C)NC[C@@H]1C,.
COc1ccc(-c2ccc([C@@H]3[C@@H](CO)N(C(=O)C4CCCC4)[C@H]3C#N)cc2)cc1,.
CC(=O)N1[C@H](CN(CC(C)C)C(=O)c2ccccn2)[C@H](c2ccccc2)[C@@H]1CO,.
CN(C)C(=O)c1cccc(-c2ccc([C@@H]3[C@H](CO)N4CCCCN(C(=O)C5CCC5)C[C@@H]34)cc2)c1,.
O=C(Nc1ccc(F)cc1)N1CC(=O)N2[C@H](CO)[C@@H](c3ccc(C#Cc4ccccc4)cc3)[C@H]2C1,.
CC(=O)N1CCCCN2[C@@H](CO)[C@H](c3ccc(C#Cc4ccccc4F)cc3)[C@@H]2C1,.
Cc1ccccc1-c1ccc([C@@H]2[C@@H](CO)N3CCCCN(S(C)(=O)=O)C[C@H]23)cc1,.
CCC(=O)Nc1ccc2c(c1)C(=O)N(C)C[C@@H](OC)[C@@H](C)CN(Cc1nccs1)[C@@H](C)CO2,.
C[C@@H]1CC=CC[C@@H](c2ccc3c(c2)OCO3)NC(=O)[C@@H](C)N(C)C(=O)c2ccccc2O1 (mixture of isomers),.
O=C1CN(Cc2ccc(F)cc2)C[C@@H]2[C@@H](c3ccc(-c4cccnc4)cc3)[C@@H](CO)N12,.
Cc1ccccc1-c1ccc([C@@H]2[C@H](CO)N3CCCCN(C(=O)Nc4ccc(F)cc4)C[C@@H]23)cc1,-11
C[C@H]1CN([C@@H](C)CO)C(=O)c2ccccc2-c2ccccc2CO[C@@H]1CN(C)Cc1cccnc1,.
COc1ccccc1-c1ccc([C@H]2[C@H](CO)N[C@@H]2C#N)cc1,-4.23
SMILES,IDE exosite inh
O=C(c1cccnc1)N1CC(=O)N2[C@@H](CO)[C@H](c3ccc(-c4ccc(F)cc4)cc3)[C@@H]2C1,.
COc1ccc2c3c([nH]c2c1)[C@H](CO)NCC31CN(Cc2cc(F)ccc2F)C1,.
COc1cccc(-c2ccc([C@H]3[C@@H](CO)N4C(=O)CN(C(=O)c5cccnc5)C[C@H]34)cc2)c1,-4.9
COCC(=O)N1CCCCN2[C@@H](CO)[C@H](c3ccc(-c4ccc(OC)cc4)cc3)[C@@H]2C1,.
Cc1ccccc1-c1ccc([C@@H]2[C@H](CO)N3CCCCN(C(=O)Nc4ccccc4)C[C@@H]23)cc1,-5
COCC(=O)N1CC2(CN(Cc3ccccc3)C2)c2c(n(C)c3cc(OC)ccc23)[C@@H]1CO,.
COc1ccccc1C#Cc1ccc([C@@H]2[C@@H](C#N)N(C(=O)C3CC3)[C@@H]2CO)cc1,-6.45
O=C(Nc1ccccc1)N1CCCCN2[C@@H](CO)[C@@H](c3ccc(C#Cc4cccnc4)cc3)[C@@H]2C1,.
COc1ccc(-c2ccc([C@H]3[C@H](CO)N4C(=O)CNC[C@@H]34)cc2)cc1,.
CCC(=O)N1[C@H](CNC(C)=O)[C@H](c2ccc(-c3ccc(F)cc3)cc2)[C@@H]1CO,.
CN1C(=O)c2cc(NS(=O)(=O)c3cccc(F)c3)ccc2OC[C@@H]2O[C@H](CC(=O)N3CCc4ccccc4C3)CC[C@@H]21,.
Cn1cnc(S(=O)(=O)N2CCCCN3[C@H](CO)[C@H](c4ccc(C#CC5CCCC5)cc4)[C@H]3C2)c1,.
COc1ccc(-c2ccc([C@@H]3[C@@H](CO)N4C(=O)CN(C(=O)C5CCC5)C[C@H]34)cc2)cc1,.
O=C(NC1CCCCC1)N1CC(=O)N2[C@H](CO)[C@@H](c3ccc(-c4ccncc4)cc3)[C@H]2C1,.
CCC(=O)N1CC2(C1)[C@H](c1ccc(-c3cccc(C)c3)cc1)[C@@H](CO)N2S(C)(=O)=O,.
CC(=O)N1[C@@H](CO)[C@H](c2ccccc2)[C@@H]1CN(CC(C)C)C(=O)c1ccccn1,.
O=C(C[C@@H]1CC[C@@H]2[C@H](COC[C@@H](O)CN2CC2CCOCC2)O1)NCC1CCCCC1,.
CS(=O)(=O)N1CC(=O)N2[C@H](CO)[C@@H](c3ccc(C#CC4CCCC4)cc3)[C@@H]2C1,.
Cc1cccc(-c2ccc([C@@H]3[C@@H](CO)N4CCCCN(Cc5ccncc5)C[C@@H]34)cc2)c1,-4.9
COc1ccc(C#Cc2cccc(-c3nc(C(=O)N4CCN(Cc5ccccc5)CC4)cc4c3[C@H](CCO)N(S(=O)C(C)(C)C)C4)c2)cc1OC (some centres not stated),.
O=C(CN1CCOCC1)N1CC(=O)N2[C@H](CO)[C@@H](c3ccc(-c4cccc(F)c4)cc3)[C@H]2C1,.
COc1ccccc1-c1ccc([C@@H]2[C@@H](C#N)N(C(=O)C3CCCCC3)[C@@H]2CO)cc1,-13.8
Cc1ccc(-c2ccc([C@H]3[C@H](CO)N4C(=O)CN(C(=O)NC(C)C)C[C@@H]34)cc2)cc1,.
CCS(=O)(=O)N1CC(=O)N2[C@H](CO)[C@H](c3ccc(-c4ccccc4)cc3)[C@@H]2C1,.
COc1ccccc1-c1ccc([C@@H]2[C@@H](C#N)N(C(=O)C3CC3)[C@H]2CO)cc1,-10.6
SMILES,IDE exosite inh
OC[C@H]1[C@H](c2ccc(C#Cc3ccccc3F)cc2)[C@@H]2CN(CC3CCOCC3)CCCCN12,.
O=C(c1ccc2c(c1)OCO2)N1CC(=O)N2[C@H](CO)[C@@H](c3ccc(-c4ccccc4)cc3)[C@H]2C1,.
O=C(C1CCOCC1)N1CC(=O)N2[C@H](CO)[C@@H](c3ccc(C#CC4CC4)cc3)[C@H]2C1,.
O=C(Nc1ccccc1F)N1CCCCN2[C@H](CO)[C@H](c3ccc(C4=CCCC4)cc3)[C@@H]2C1,.
CN1C(=O)c2cc(NS(C)(=O)=O)ccc2OC[C@@H]2O[C@H](CC(=O)N3CCOCC3)CC[C@@H]21,.
CC(C)[C@H]1C(=O)N[C@@H](c2cccc(Cl)c2)CC=CC[C@H](C)Oc2ccccc2C(=O)N1C (mixture of isomers),.
OC[C@H]1[C@@H](c2ccc(-c3ccc(F)cc3)cc2)[C@@H]2CN(Cc3ccncc3)CCCCN12,.
COc1cccc(-c2ccc(C3[C@H]4CNC[C@@H]3N4Cc3cncnc3)cc2)c1 (some centres not stated),.
